Measured values reported in PubChem BioAssay (NCATS).
Records with an inconclusive call do not appear. A number with no mark means an inactive call. Activity calls are given as the source filed them. Calls follow the shape of the dose curve; as a rule, active = well fitted cell-killing curve with a large enough effect; inconclusive = small, poorly fitted or top-dose-only effect, or effect the other way; inactive = no such curve, though single readings can be large or run the other way.

assay: Quantitative High-Throughput drug screen in 47 multiple myeloma cell lines against the NCATS MIPE library collection: KMS28BM_JCRB cell viability assay (AID 1919874); conditions: CellTiter-Glo ATP, 48 h; series mostly up to 45.8 µM; viability, % of control: at the top concentration; also: nearly all actives have a fitted effect of over 35% in size
Outline: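 Readout: median RLU from CellTiter-Glo after 5 min at room temperature. Preceding step was 48 h drug treatment of 500 cells/well at 37 °C, 5% CO2, with DMSO-only and media-only control wells.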
Potency is read from the fitted curve at half-maximal effect.

Structure (SMILES)	Potency	viability, % of control [%]
c1ccc(CCCN2CCN(CCOC(c3ccccc3)c3ccccc3)CC2)cc1	20.9 µM (active)	
Cc1nc(-c2ccc(-c3ccc(C(=O)N4CCc5cc6c(cc54)C4(CCN(C)CC4)CO6)cc3)c(C)c2)no1		135
Cc1c(C(=O)Nc2cccc(C(F)(F)F)c2)cc(-c2ccccc2)n1CCCN1CCOCC1	5.9 µM (active)	
CCOC(=O)c1c(C(C#N)=CN)c2ccc(Cl)c(Cl)c2n1C		121
CC[C@@H](C(N)=O)N1CCCC1=O		116
CCc1c(C(=O)C(N)=O)c2c(OCC(=O)O)cccc2n1Cc1ccccc1		112
CC(C)N(CCNC(=O)CN1CCCC1=O)C(C)C		116
C[C@@H]1O[C@@H](O[C@@H]2C=C3CC[C@@H]4[C@@H](CC[C@]5(C)[C@H](c6ccc(=O)oc6)CC[C@@]45O)[C@@]3(C)CC2)[C@H](O)[C@H](O)[C@H]1O	0.0083 µM (active)	
C=C[C@@H]1CN2CCC1C[C@@H]2[C@@H](O)c1ccnc2ccccc12 (stereo partly specified)	23.5 µM (active)	
C[C@@]12OC(=O)[C@]1([C@@H](O)[C@@H]1C=CCCC1)NC(=O)[C@H]2CCCl	0.0093 µM (active)	
CSCC[C@@H](NC(=O)[C@@H](Cc1ccccc1)NC(=O)CNC(=O)CNC(=O)[C@@H](N)Cc1ccc(O)cc1)C(=O)O		102
C=C1C[C@H]2[C@H]3CCC(=O)[C@@]3(C)CC[C@@H]2[C@@]2(C)C=CC(=O)C=C12		89.3
CC(C)(C)[C@]1(O)C[C@@H]2OC(=O)C[C@@]23C(=O)O[C@@H]2OC(=O)[C@H](O)C213 (stereo partly specified)		109
CC(=Cc1csc(C)n1)[C@@H]1C[C@H]2O[C@]2(C)CCC[C@H](C)[C@@H](O)[C@@H](C)C(=O)C(C)(C)[C@@H](O)CC(=O)O1		46
C[C@]12CC[C@@H]3[C@@H](CCC4=CC(=O)CC[C@@H]43)[C@@H]1CC[C@@H]2OC(=O)CCc1ccccc1		119
COc1cc([C@@H]2c3cc4c(cc3[C@@H](O)C3COC(=O)C32)OCO4)cc(OC)c1O (stereo partly specified)	0.0033 µM (active)	
C[C@]12Cc3cn[nH]c3C[C@@H]1CC[C@@H]1[C@H]2CC[C@@]2(C)[C@H]1CC[C@]2(C)O		120
CCC(=O)OC1CCC2C3CCC4=CC(=O)CC[C@@]4(C)C3CC[C@]12C (stereo partly specified)		106
CCN(CC)C(=O)c1ccc(C2=CC3(CCNCC3)Oc3cccc(O)c32)cc1		97.1
O=c1cccc2n1CC1CNC[C@H]2C1	5.26 µM (active)	
COc1ccc(CC2NCCc3cc(OC)c(OC)cc32)cc1OC (stereo unspecified)		89.2
Oc1ccc2c3c1O[C@H]1c4[nH]c5c(c4C[C@@]4(O)[C@@H](C2)N(CC2CC2)CC[C@]314)C[C@@]1(O)[C@H]2Cc3ccc(O)c4c3[C@@]1(CCN2CC1CC1)[C@H]5O4		132
C[C@]12COC(=O)C[C@@H]1CC[C@@H]1[C@H]2CC[C@@]2(C)[C@H]1CC[C@]2(C)O		104
C#C[C@]1(O)C=C[C@@H]2[C@@H]3CCC4=CC(=O)CC[C@@H]4[C@H]3CC[C@@]21CC		99.8
CC(=CCCC1=CCC(C2=CC(=O)OC2O)OC1O)CCC1=C(C)CCCC1(C)C (stereo unspecified)	2.64 µM (active)	
CC1=NN=C(c2ccc(N)cc2)c2cc3c(cc2C1)OCO3		103
